Screening data: PubChem BioAssay, National Center for Advancing Translational Sciences (NCATS)
D2 antag = antagonizes the human D2 dopamine receptor; P14416; HEK293 TREx D2 cells, calcium flux, dopamine EC80; inhibition, % at 10 µM; hit rate 2% among 340,000; in the data active means inhibition above about 30%; inactive means below that, where a call was filed; further: 0% is about no effect
Target sequence (P14416 whole entry, looked up): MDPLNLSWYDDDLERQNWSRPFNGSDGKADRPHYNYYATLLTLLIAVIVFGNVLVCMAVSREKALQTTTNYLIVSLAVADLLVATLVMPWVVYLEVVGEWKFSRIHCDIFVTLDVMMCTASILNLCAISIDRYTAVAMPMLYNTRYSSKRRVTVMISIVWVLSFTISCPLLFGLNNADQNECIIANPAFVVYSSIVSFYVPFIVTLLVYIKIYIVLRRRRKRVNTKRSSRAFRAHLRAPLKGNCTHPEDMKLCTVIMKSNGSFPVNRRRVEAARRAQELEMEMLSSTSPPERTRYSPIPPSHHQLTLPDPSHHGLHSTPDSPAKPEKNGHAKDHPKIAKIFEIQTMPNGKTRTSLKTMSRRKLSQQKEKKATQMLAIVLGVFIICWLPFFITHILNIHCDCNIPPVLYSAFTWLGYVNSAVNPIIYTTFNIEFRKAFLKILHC
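Measurement of antagonist activity uses fluorescent calcium dye in inducible HEK293 T-REx D2 cells: 10 s baseline, compound addition with 180 s read, EC80 dopamine addition with a further 180 s read.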
D2 ag-1 = D2 dopamine receptor (human) agonism; P14416; HEK293 T-REx D2 cells, calcium flux agonist mode; activation, % at 2 µM; hit rate 0.53% among 340,000;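 active means activation over 3 SD above normal in the single-dose calcium agonist read, cut at about 30% in these data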; further: 0% is about no effect
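Agonism scored from kinetic calcium signal (1 read/sec, 180 s) following compound pin transfer, after a 10 s baseline. Cells: HEK293 Trex line expressing inducible D2 receptor coupled to calcium, dye-loaded after overnight culture at 30 C.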
D2 PAM-1 = positive allosteric modulators of human D2 dopamine receptor; AID 485347; P14416; hit rate 0.34% among 340,000; HEK293 T-REx D2, calcium flux, EC20 dopamine potentiation; potentiation, % at 10 µM;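 active means potentiation over 3 SD above the plate norm, cut at about 30% in these data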; further: 0% is about no effect
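Primary screen. Calcium kinetics in induced HEK293 T-REx D2 cells: compound pre-addition 180 s, EC20 dopamine, 180 s more.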
D2 ag-2 = agonists of human D2 dopamine receptor (beta-arrestin). P14416. DiscoveRx PathHunter D2 beta-arrestin, luminescence, 90 min; 100% = 57 uM dopamine signal. activation, % (concentration not given with the values). hit rate 0.084% among 360,000; in the data active means activation above about 40%; inconclusive means between about 15% and that limit
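Agonist mode: compounds alone added to overnight-plated D2 PathHunter cells for 90 min at 37 C, with 57 uM final dopamine (EC100) defining full response. Beta-arrestin recruitment detected by chemiluminescent reagent, read after 1 h at ambient temperature.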
D2 PAM-2 = positive allosteric modulators of human D2 dopamine receptor. P14416. DiscoveRx D2 beta-arrestin cells, luminescence, 90 min; 100% = 57 uM dopamine signal. potentiation, % (no concentration beside the values). hit rate 0.23% among 360,000. AID 624464; in the data active means potentiation above about 50%; inconclusive means mostly about 30% to 49%
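D2 cells co-treated with compound plus 50 nM dopamine (EC20) for 90 min at 37 deg C to detect potentiation. Beta-arrestin recruitment was read as enzyme-fragment luminescence after 1 h at ambient temperature. Full response was set by 57 uM dopamine.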
D3 ag = confirmation of human D3 dopamine receptor agonists, beta-arrestin. AID 720506. shares compounds with D2 ag-1. hit rate 4% among 2,300. DiscoveRx D3 beta-arrestin cells, luminescence, 90 min. Potency, µM (doses to about 76.9 µM), without a hit: top-dose activation, most hits filed as activators;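 further: potency means the concentration at half of the fitted maximal effect; 100% = dopamine control response; nearly all actives have a fitted effect of over 70% in size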
D2 ag-3 = D2 receptor agonism, beta-arrestin counterscreen. shares compounds with D2 ag-1. DiscoveRx PathHunter D2 beta-arrestin, luminescence, 90 min; response scale: percent relative to full dopamine signal. Potency, µM (doses to about 76.9 µM), without a hit: top-dose activation, actives largely listed as activators. hit rate 5.9% among 2,300. AID 720507; further: potency means the concentration at half of the fitted maximal effect; % of control where 0% means no effect; nearly all actives have a fitted effect of over 70% in size
An asterisk follows results filed as active; u = inconclusive; x = no result given. Compounds with a hit are over-represented: about 2.4% of the library has one in this group of screens. Unless noted, the call rests on the fitted dose curve; in most records, active means well fitted activation curve with a large enough effect; inconclusive means small, poorly fitted or top-dose-only effect; inactive means flat fitted curve, though single readings scatter.

SMILES	D2 antag	D2 ag-1	D2 PAM-1	D2 ag-2	D2 PAM-2	D3 ag	D2 ag-3
S=C(SSC(=S)N1CCOCC1)N1CCOCC1	x	x	x	-8.6	-13.8	x	x
O=C1CC(=C2c3ccccc3-c3ccccc32)C(=O)N1CCCCN1CCN(c2ccccc2)CC1	43.9*	73.5*	-16.4	12.9	-13.0	8.1%	22.9%
COC(=O)c1ccc(NC(=O)CSc2nncn2-c2ccccn2)cc1	-17.2	-0.1	-6.0	0.2	-0.7	x	x
COc1ccc(C(=O)Nc2ccccc2SCc2cc(=O)c3cccc(C)c3[nH]2)cc1	x	-0.1	5.8	x	x	x	x
COc1ccc(OC)c(NC(=O)CCN2CCN(C/C=C/c3ccccc3)CC2)c1	18.1	48.8*	-27.9	-3.9	-22.1	-4.7%	8.7%
CCOc1ccccc1NC(=O)Cn1cnc2c1c(=O)n(C)c(=O)n2C	x	0.4	-5.1	x	x	x	x
c1ccc(N2CCN(Cc3ccsc3)CC2)nc1	84.1*	76.5*	-15.7	65.6*	101.3*	u	0.708µM*
ON=C1c2ccccc2-c2ccc(O)cc21	x	x	x	-5.9	-18.2	x	x
COc1ccc(C2c3c(-c4ccccc4)n[nH]c3C(=O)N2c2ccc(C(=O)O)cc2)cc1 (stereo unspecified)	39.0*	0.0	4.6	-1.8	-7.6	-1.7%	-1.9%
c1ccc(CCCN2CCN(c3ccccn3)CC2)cc1	75.5*	75.9*	-19.2	1.1	0.4	u	u
COc1cc(C(=O)N/N=C(\C)Cc2ccccc2)cc(OC)c1OC	x	x	x	1.2	-6.5	x	x
Cc1cc(=O)n2nc(N3CCC(C(=O)N4CCN(c5ccccc5)CC4)CC3)sc2n1	5.7	20.5	-1.2	5.5	-9.2	u	25.7%
CC(C)CCOc1ccc(Cn2c(=O)sc3ccccc32)cc1	x	0.3	15.5	x	x	x	x
Cc1ccccc1CNC(=O)C1CCCN(c2nnc(-n3c(C)ccc3C)s2)C1 (stereo unspecified)	x	0.5	5.5	x	x	x	x
CC1CC(C)(C)N(C(=O)CN2CCN(C)CC2)c2ccccc21 (stereo unspecified)	6.7	0.2	4.0	-3.8	-3.5	x	x
Cc1cccc(NC(=O)CN2C(=O)C(c3ccc(F)cc3)=NC23CCCCCC3)c1C	x	1.2	0.5	x	x	x	x
CC(=O)NC(=Cc1ccccc1)C(=O)N1CCCC1C(=O)O (stereo unspecified)	x	x	x	-2.9	-0.4	x	x
O=C(Cn1cc2c(n1)CCCC2)NCCCN1CCN(c2ccccc2F)CC1	76.2*	18.4	-29.6	-0.7	-8.2	-5.5%	3.1%
COc1ccc(OC)c(NC(=O)CN2c3cccc4cccc(c34)S2(=O)=O)c1	x	x	x	1.0	-11.8	x	x
CCOC(=O)C1=C(Cn2cnc3ccccc32)NC(=O)NC1c1cc(C)ccc1C (stereo unspecified)	-9.8	0.8	9.6	u	u	x	x
O=C(/C=C/c1ccccc1Cl)NC1CCCCC1	-8.6	0.4	-5.1	-0.4	-6.2	x	x
CCOC(=O)c1c(-c2ccc(OC)cc2)oc2ccc(OCC(N)=O)cc12	19.3	0.1	-6.7	u	-3.1	x	x
O=C(c1ccco1)N1CCN(Cc2ccccc2F)CC1	80.3*	78.2*	-23.5	75.3*	19.3	u	u
COc1cc(OC)cc(C(=O)N[C@H](C(=O)Nc2ccccc2N2CCOCC2)C(C)C)c1	7.5	45.0*	-20.3	-1.5	-3.5	-3.0%	-2.9%
CN(CC(=O)Nc1cccc(S(=O)(=O)N2CCCC2)c1)Cc1ccccc1	x	x	x	-3.6	-36.1	x	x
SMILES	D2 antag	D2 ag-1	D2 PAM-1	D2 ag-2	D2 PAM-2	D3 ag	D2 ag-3
CCc1ccc(CN2CCN(C(=O)c3ccco3)CC2)cc1	83.3*	79.7*	-17.8	78.3*	u	5.62µM*	14.1µM*
O=C(CC(NC(=O)c1ccccc1Cl)c1ccccc1)Nc1ccc2c(c1)OCO2 (stereo unspecified)	x	x	x	-3.5	-4.1	x	x
COc1ccc(NC(=O)c2ccc3ccccc3c2)cc1	1.8	0.3	8.7	5.1	-0.6	x	x
OC(CNCC1COc2ccccc2O1)COc1ccccc1F (stereo unspecified)	95.6*	78.3*	-36.4	0.4	-16.2	16.5%	10.0%
O=C(CSc1nc2[nH]c(=O)cc(O)c2s1)NCCc1ccccc1	-0.1	-0.1	16.7	2.0	-13.7	x	x
COCCNC(=O)Cn1cnc2c(cnn2-c2ccc(OC)cc2)c1=O	0.6	0.2	-1.8	-1.3	-7.2	x	x
O=C1C2CCCCN2C(=O)N1CCN1CCN(c2ccc(F)cc2)CC1 (stereo unspecified)	x	x	x	-3.3	-5.3	x	x
O=C(NCCc1ccc(Cl)cc1)c1cnc2sc(N3CCOCC3)nn2c1=O	x	-0.1	1.7	x	x	x	x
COc1ccc2[nH]c(C(=O)Nc3ccc(C)c(F)c3)cc2c1	-14.6	-0.8	11.6	-0.6	-3.1	x	x
COc1cc(C(=O)OCc2ccc(C)cc2)cc(NC(=O)c2cccs2)c1OC	37.6*	6.0	19.7	-4.6	8.7	-6.0%	21.7%
CC(C)C(C(=O)Nc1ccc(N2CCOCC2)cc1)N1C(=O)c2ccccc2C1=O (stereo unspecified)	19.4	0.2	2.0	0.8	15.8	4.5%	4.0%
Cc1cc(C)n2c(SCC(=O)N(C)C3CCS(=O)(=O)C3)nnc2n1 (stereo unspecified)	28.0	59.6*	-12.2	-1.6	-23.0	4.3%	6.2%
O=C(c1ccco1)N1CCN(Cc2cccnc2)CC1	31.2*	70.0*	-13.7	u	16.0	u	u
COc1cc(OC)cc(C(=O)NC(C(=O)Nc2ccc(N3CCOCC3)cc2)C(C)C)c1 (stereo unspecified)	1.5	-0.2	-4.6	0.9	-20.8	x	x
ONC(=Nc1ccc(Cl)cc1)c1ccc(Cl)cc1	-3.4	0.3	9.3	-0.4	1.1	x	x
CCCCC1C(=O)N(c2ccccc2)N(c2ccc(O)cc2)C1=O (stereo unspecified)	-8.5	-0.1	3.9	-5.9	-21.8	x	x
COc1cc(C2CC(=O)N(Cc3ccc(F)cc3)c3ccccc3S2)cc(OC)c1OC (stereo unspecified)	x	0.0	3.5	x	x	x	x
